HT1080 IDH1KD tx = qHTS for induction of synthetic lethality in tumor cells producing 2HG: qHTS for the HT-1080-IDH1KD cell line; HT-1080 IDH1 knockdown viability, ATP luminescence, 48 h; Potency, µM (top dose mostly 46.1 µM), for inactives: at the highest dose activity, negative = toxicity, usual class: cytotoxic; 2% of 360,000 active; AID 686971, 2013;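 note: 0% = DMSO wells and -100% = cell-free medium wells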
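% activity derives from luminescence (CellTiter-Glo), normalised to DMSO and no-cell wells. HT-1080-IDH1KD cells, 750/well, had 48 h compound exposure at 37 °C.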
DT40 TDP1 no CPT = qHTS for Inhibitors of human tyrosyl-DNA phosphodiesterase 1 (TDP1): qHTS in cells in absence of CPT; DT40 Tdp1-/- hTDP1 cells, no CPT, ATP luminescence, 48 h; 15% of 420,000 active; AID 686978, 2013; Potency, µM (highest dose often 46.2 µM), for the others: top-dose activity change, negative = growth inhibition, usual class: inhibitors; note: nearly all actives have a fitted effect of over 55% in size
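Camptothecin absent (DMSO only). Human TDP1-complemented DT40 knockout cells, 400 cells/well, 37 °C for minimum 48 hr; ATP measured via CellTiter-Glo, 30 min dark incubation, luminescence.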
KB-3-1 tox = qHTS assay for MDR1-selective chemotherapeutics: Primary screen using the parental adenocarcinoma cell KB-3-1. KB-3-1 viability, CellTiter-Glo ATP luminescence, 72 h. Potency, µM (top dose mostly 46.1 µM), hits mostly cytotoxic. 1.4% of 400,000 active; note: nearly all actives have a fitted effect of over 60% in size
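Parental KB-3-1 adenocarcinoma cells in phenol-red-free DMEM with 10% FBS were pin-treated with compounds at several concentrations, incubated 72 h at 37 °C, and viability read by CellTiter-Glo luminescence; concentration-effect curves were fitted after normalization.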
HT1080NT lethal = qHTS for induction of synthetic lethality in tumor cells producing 2HG: qHTS for the HT-1080-NT fibrosarcoma cell line. HT-1080-NT fibrosarcoma viability, CellTiter-Glo ATP luminescence, 48 h. Potency, µM (series often up to 46.1 µM), inactives show at the highest dose activity, negative = less viability, hits mostly cytotoxic. 1.6% of 360,000 active. AID 686970, 2013;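 note: NT is the 2HG producing partner of a matched IDH1 knockdown line; 0% = DMSO-treated cells and -100% = media-only wells without cells; nearly all actives have a fitted effect of over 55% in size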
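750 cells/well, RPMI + 5% FBS; 2 h settle, compound pin-transfer, 48 h at 37 degrees C. CellTiter-Glo 10 min RT, luminescence. Normalized to DMSO and media-only wells.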
KB-V1 cytotox = qHTS assay for MDR1-selective chemotherapeutics: Primary screen using the drug-selected MDR subline cells KB-V1 | KB-V1 MDR cells viability, CellTiter-Glo, 72 h | Potency, µM (series often up to 46.1 µM), actives largely listed as cytotoxic | 3.4% of 400,000 active; note: nearly all actives have a fitted effect of over 60% in size
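Cells of the MDR subline KB-V1 are plated, dosed with compound at multiple concentrations, and incubated 72 h at 37 degrees C; CellTiter-Glo is then added and luminescence read after 10 min.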
TDP1 cell CPT = qHTS for Inhibitors of human tyrosyl-DNA phosphodiesterase 1 (TDP1): qHTS in cells in presence of CPT; 12% of 420,000 active; chicken DT40 Tdp1-/-;hTDP1 cells + 20 nM CPT, ATP luminescence, 48 h; Potency, µM (doses to about 46.2 µM), inactives show top-dose activity change, negative = growth inhibition, hits mostly inhibitors; AID 686979, 2013; note: nearly all actives have a fitted effect of over 55% in size
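Chicken DT40 Tdp1-/- cells complemented with human TDP1, 400 cells/well, exposed to compounds plus 20 nM camptothecin for at least 48 h at 37 C; viability read as ATP content by CellTiter-Glo luminescence.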
* marks the source's active call; other numbers are inactive results; i = inactive; ? = inconclusive; / = not tested or not shown; [ ] = another dose, or the depositor's remark. An excerpt weighted towards active compounds, which were near 19% of everything screened. Calls come from the whole dose curve; as a rule, active = well fitted curve in the direction sought with a large enough effect; inconclusive = small, poorly fitted or top-dose-only effect, or another doubt; inactive = no such curve, though single readings can be large; an effect the other way counts as inactive or inconclusive. Unless noted, % is set by controls: 0 for no effect and ±100 for the full control effect; potency is the fitted concentration of half-maximal effect.

SMILES	HT1080 IDH1KD tx	DT40 TDP1 no CPT	KB-3-1 tox	HT1080NT lethal	KB-V1 cytotox	TDP1 cell CPT
COCCNC(=O)[C@@]1(C)C=C[C@@H](Cc2ccccc2)N1C(=O)c1ccccc1	-10%	?	i	0%	i	?
CCCCNC(=O)c1onc(CSc2nc3ccccc3[nH]2)c1C(=O)NCCCC	1%	?	i	7%	i	?
CN(C)c1ncnc2c1ncn2[C@H]1CN(C2CCCC2)C[C@@H](CO)O1	1%	-14%	i	10%	i	-6%
Cc1cc(C)cc(NC(=S)N=Nc2c(O)n(C)c3ccc(S(=O)(=O)N4CCOCC4)cc23)c1	-16%	4.6µM*	i	-13%	i	1.2µM*
Cn1c(=O)n(C)c2cc(/C=N/NC(=O)c3ccc(Cl)cc3)ccc21	?	?	i	?	i	?
O=C(Nc1cccc2ccccc12)c1ccc(OC(=S)N2CCOCC2)cc1	?	23µM*	?	?	?	23µM*
O=C(N/N=C/c1ccccn1)c1cc(-c2ccc3ccccc3c2)n[nH]1	16µM*	?	i	?	i	?
COc1ccc(/C=C/C(=O)c2ccccn2)cc1	?	?	i	?	i	21µM*
NS(=O)(=O)c1ccc(N=Nc2cc3ccccc3c(C(=O)O)c2O)cc1	/	1.1µM*	i	/	i	0.4µM*
CCOc1ccc(NC(=O)Cn2cc(C(=O)CC)c3ccccc32)cc1	-1%	26µM*	i	-17%	i	13µM*
O=C(COc1ccccc1)NC(=S)Nc1cccc2c(O)cccc12	?	26µM*	i	?	i	?
COc1ccc(C(=O)N2CCN(c3ccc(C)c(C)c3)CC2)cc1OC	-1%	16µM*	i	-4%	?	?
O=[N+]([O-])c1cc(NS(=O)(=O)c2ccc(Cl)nc2)ccc1Cl	?	16µM*	i	?	?	?
COc1ccc(NC(=O)C(Cc2ccccc2)NS(=O)(=O)c2ccc3c(c2)CCC(=O)N3)c(OC)c1 (stereo unspecified)	/	?	i	/	?	-4%
COc1ccccc1C(=O)NCC(c1ccc(N(C)C)cc1)N1CCc2ccccc21 (stereo unspecified)	/	16µM*	i	/	i	21µM*
Cc1ccc(S(=O)(=O)N(C)CCCC(=O)Nc2ccc(F)cc2)cc1	-1%	-25%	i	0%	i	21µM*
O=C(COC(=O)c1cccc(C(F)(F)F)c1)NC(=O)NC1CCCC1	26%	?	i	-3%	i	?
Cc1ccc(NC(=O)CN2C(=O)COc3ccc(S(=O)(=O)N4CCCCCC4)cc32)cc1Cl	/	15µM*	/	/	/	21µM*
O=S(=O)(c1ccc(Br)cc1)c1nc(-c2ccco2)oc1NCCCn1ccnc1	?	-23%	i	-16%	i	?
CCOC(=O)CSCC(=O)N1N=C(c2cccs2)CC1c1ccc(F)cc1 (stereo unspecified)	9%	?	i	11%	i	15µM*
CCC1=C(c2cc(OC)c(OC)c(OC)c2)C2(CCCC2)C(=O)O1	-1%	?	i	-6%	i	?
CC(C)CCNc1nc(N)c([N+](=O)[O-])c(NCC2CCCO2)n1 (stereo unspecified)	-2%	?	i	-12%	?	15µM*
COc1ccc(OC)c(NC(=O)C(C)n2c(=O)cc(C)c3c(C)nn(-c4ccccc4)c32)c1 (stereo unspecified)	/	-4%	i	/	i	-29%
CC(C)CC(=O)Nc1nnc(S(=O)(=O)N(C)Cc2ccc(Cl)cc2)s1	/	-20%	i	/	i	-8%
O=C(NCCc1ccccc1)c1ccc(CSc2nc3ccncc3n2Cc2ccc(F)cc2)cc1	/	16µM*	i	/	i	?
SMILES	HT1080 IDH1KD tx	DT40 TDP1 no CPT	KB-3-1 tox	HT1080NT lethal	KB-V1 cytotox	TDP1 cell CPT
CN(C)C(=O)c1ccc(SC(=S)NCc2ccccc2)cc1	1%	5.8µM*	6.5µM*	?	?	5.8µM*
COc1cc(C2NC(=O)NC(C)=C2C(=O)OC2CCC(C)CC2)ccc1O (stereo unspecified)	3%	2%	i	2%	?	-5%
CCC(=O)Nc1ccc(C(=O)COC(=O)c2sc(C)nc2C)cc1	12%	-39%	i	8%	i	?
CCCCCCCCCC[n+]1ccc(/C=C/c2c[nH]c3ccccc23)cc1	/	0.11µM*	5.2µM*	/	?	0.32µM*
CCC(C)c1ccc(NC(=S)NCCn2cc(Cl)cn2)cc1 (stereo unspecified)	-22%	21µM*	?	-8%	?	?
O=C(O)Cn1cc(/C=C/[N+](=O)[O-])c2ccccc21	1%	-9%	i	-1%	?	-1%
O=C(Nc1cc(S(=O)(=O)N2CCCCC2)ccc1O)c1ccccc1NS(=O)(=O)c1ccc(F)c(F)c1	-1%	?	?	-7%	?	-21%
CCOc1cc(/C=C2/SC(=O)N(CC(=O)N3CCc4ccccc4C3)C2=O)ccc1OCC(=O)O	-4%[9.24 µM]	-2%	i	14%	i	10%
O=C1C2C3c4ccccc4C(c4ccccc43)C2C(=O)N1/N=C/c1cccc(O)c1 (stereo unspecified)	-12%	?	i	-7%	?	21µM*
Cc1nc(Nc2ccc3c(c2)OCCO3)c2c(C)c(C)sc2n1	-5%	21µM*	i	-7%	?	?
CCC(=O)Nc1ccc(CC)cc1-c1nc2ccccc2n(CC(=O)Nc2cccc(OC)c2)c1=O	/	-25%	i	/	i	?
CCN(CC)CCNC(=O)c1cn(-c2ccccc2)nc1-c1cccs1	-17%	-18%	i	-22%	i	-15%
COc1ccc(-c2ccc(-c3nc4c(c(=O)[nH]c(=O)n4Cc4ccccc4)n3C)o2)c([N+](=O)[O-])c1	0%	26µM*	?	-1%	i	?
